# According to ChEMBL document CHEMBL3988442, “University of Dundee, Small-Polar-MMV Screening Library” (2021):
# About 960 (1.5%) of roughly 66,000 compounds showed an effect of 50% or more. This excerpt belongs to a sample that is enriched for strong results.
# Test system: Trypanosoma brucei
# Experiment: Trypanosoma brucei 72 hour study
# Type: functional, organism-based
# Design: scale not given: in the data most compounds retested in dose-response had high values
SMILES,"Percent Effect (30.3 µM, […])","Percent Effect (30 µM, 30.03 µM)"
Cc1ccc(-n2cc(CN3CCOCC3)c(-c3cccc(C)c3)n2)cc1,3.807%,–
CSc1nccc(N2CCC3(CCCN(Cc4ccc(F)cc4)C3)C2)n1 (stereo not given),100.4%,–
Cc1nc(CNC(=O)N2CCN(c3ccc(Cl)cn3)CC2)sc1C,8.84%,–
CN(c1ncc(C(=O)Nc2ccccc2)c(N)n1)C1CCCCC1,1.024%,–
Cc1cc(C)c2cc(CNCc3ccccc3)c3nn(C)c(=O)n3c2c1,17.22%,–
CCOCc1ccc(CNC2=NCCCN2)cc1.I,-5.411%,–
CC(C)(C)NC(=O)CN1CCNCC1.Cl.Cl,–,-49.47%
CCc1n[nH]c(C2CN(C(=O)CCn3ccccc3=O)CCO2)n1 (stereo not given),7.899%,–
CC(C)n1ccnc1C1CCN(Cc2ccc(Cl)c(F)c2)CC1,–,33.49%
COc1ccc(OCCc2sc(C3(O)CCCNCC3)nc2C)cc1.Cl (stereo not given),34.01%,–
Cc1cnn(CCNCc2nc(Cc3ccccc3)no2)c1,–,-8.184%
COC1COC2(CCN(Cc3ccccc3C)CC2)C1.O=C(O)C(F)(F)F (stereo not given),–,-3.278%
COc1c(C)cnc(CN(C)C2CCOC3(CCOCC3)C2)c1C (stereo not given),–,-25.65%
FC1(F)CCN(Cc2ccncc2)CC12CCN(c1cnccn1)C2.O=C(O)C(F)(F)F.O=C(O)C(F)(F)F.O=C(O)C(F)(F)F (stereo not given),6.608%,–
NCC(c1ccccc1)N1CCc2sccc2C1 (stereo not given),–,35.83%
CCc1cc(=O)[nH]c(-n2nc(C3CC3)cc2NC(=O)C2CC2)n1,–,97.36%
CC(C)CS(=O)(=O)N1C[C@H]2C[C@H](C(=O)N3CCN(C)CC3)[C@@H](C1)O2.O=C(O)C(F)(F)F,-51.72%,–
O=S(=O)(CCNCc1cc(O)c2cc(F)ccc2n1)N1CCCC1,–,71.96%
COc1ccccc1CC1CCCN(CC(N)=O)C1 (stereo not given),–,-11.23%
Cc1nn(-c2ccccc2)c(C)c1CC(=O)NC1CC(=O)N(C)C1 (stereo not given),–,-14.36%
COCC1c2c(cnn2CC2CC2)CCN1Cc1nccs1.O=C(O)C(F)(F)F.O=C(O)C(F)(F)F (stereo not given),–,52.09%
COCc1cccc(C(=O)N2C[C@H]3CC[C@@H]2CN(Cc2cscn2)C3)n1,–,-49.27%
COCC1N(S(=O)(=O)c2cn(C)cn2)[C@H]2CC[C@]1(O)CC2 (stereo not given in full),-23.23%,–
CN(Cc1cccnc1)C1CC2(CCN(c3ncccn3)CC2)C1.O=C(O)C(F)(F)F.O=C(O)C(F)(F)F,-50.17%,–
CN(CCO)CC1COCCN1C(=O)C1(c2cccs2)CCCC1.O=CO (stereo not given),95.25%,–
